# Several values for one entry are separate records, joined by “and”; a condition that tells them apart may be missing. Equal entries are not always repeated. The source holds several records for some structures; these can differ, active in one and inactive in another. Activity calls are given as the source filed them. How the source made its calls: active means hit-call score of the fitted dose curve at least 0.9, where 1 is the maximum; inactive means score below 0.9.
# What was measured:
# [1] = ATG_PXRE_CIS: Attagene CIS-FACTORIAL HepG2 Assay for human Pregnane X Receptor Element (PXRE) (AID 2282957); settings: HepG2 Attagene CIS-FACTORIAL PXRE reporter, mRNA; actives raise or lower the signal
# Method in brief: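 HepG2 cells transiently transfected with cis-element-driven multiplexed reporter units; after 24 h chemical exposure, reporter mRNA measured by RT-PCR, 6-FAM labelling, HpaI digestion and capillary electrophoresis. Bidirectional fitting relative to DMSO.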
# [2] = ATG_Sox_CIS: Attagene CIS-FACTORIAL HepG2 Assay for human SRY-box transcription factor (SOX) (AID 2282960); settings: HepG2 Attagene cis-factorial SOX reporter, mRNA; actives raise or lower the signal
# Method in brief: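 Reporter transcripts, measured by RT-PCR and capillary electrophoresis of labelled fragments, report endogenous SOX transcription factor activity. Transiently transfected human HepG2 cells receive chemical for 24 h; changes in either direction are fitted relative to DMSO.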
# [3] = target: Transcription factor Sp1 (Homo sapiens) (UniProt P08047); assay: ATG_Sp1_CIS: Attagene CIS-FACTORIAL HepG2 Assay for human Specificity Protein 1 (Sp1) (AID 2282961); settings: HepG2 Sp1 cis-reporter transcription, actives raise or lower the signal
# Method in brief: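 Read-out is reporter transcript level, measured by RT-PCR and fluorescent capillary electrophoresis after 24 h chemical treatment. System: transiently transfected HepG2 cells reporting endogenous transcription factor activity; gain or loss fitted against DMSO baseline.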
# [4] = ATG_SREBP_CIS: Attagene CIS-FACTORIAL HepG2 Assay for human Sterol Regulatory Element Binding (SREBP) (AID 2282962); settings: HepG2 Attagene cis-factorial SREBP reporter, mRNA; actives raise or lower the signal
# Method in brief: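 HepG2 cells transiently transfected with multiplexed cis-promoter reporter units sensing endogenous transcription factors; reporter mRNA measured 24 h after dosing by RT-PCR, 6-FAM labeling, HpaI digestion and capillary electrophoresis. Bidirectional fit versus DMSO.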
# [5] = target: Signal transducer and activator of transcription 3 (Homo sapiens) (UniProt P40763); assay: ATG_STAT3_CIS: Attagene CIS-FACTORIAL HepG2 Assay for human Signal Transducer and Activator of Transcription 3 (STAT3) (AID 2282963); settings: HepG2, Attagene cis-factorial STAT3 reporter transcription; actives raise or lower the signal
# Method in brief: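 Transcript-level reporter assay. HepG2 transient MRTU transfection, 24 h exposure, fluorescence detection after RT-PCR and CE; DMSO baseline.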
# [6] = ATG_TCF_b_cat_CIS: Attagene CIS-FACTORIAL HepG2 Assay for human T-Cell-Factor with beta-catenin (TCF/b-cat) (AID 2282965); settings: HepG2 TCF/beta-catenin cis-reporter transcription, actives raise or lower the signal
# Method in brief: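 HepG2 cells transiently transfected with multiple cis-promoter-regulated reporter transcription units, so endogenous transcription factor activity is measured. Reporter mRNA read 24 hours after dosing by RT-PCR, fluorescent labelling and capillary electrophoresis; bidirectional fitting against DMSO.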
# [7] = ATG_TAL_CIS: Attagene CIS-FACTORIAL HepG2 Assay for human TAL Basal Promoter (AID 2282966); settings: HepG2 Attagene cis-factorial TAL promoter reporter; actives raise or lower the signal;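 further: background control endpoint measuring basal TAL promoter reporter mRNA not a specific factor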
# Method in brief: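 HepG2 cells transiently transfected with multiplexed cis-promoter reporter units, dosed 24 h. Reporter mRNA quantified by RT-PCR, 6-FAM labelling, HpaI digestion and capillary electrophoresis; TAL basal promoter serves as background control, fitted bidirectionally versus DMSO.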
# [8] = ATG_PPRE_CIS: Attagene CIS-FACTORIAL HepG2 Assay for human Peroxisome Proliferator-activated Response Element (PPRE) (AID 2282958); settings: HepG2 PPRE cis-element reporter, Attagene transcription factor profiling; actives raise or lower the signal
# Method in brief: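 Endogenous PPRE-driven transcription is measured in HepG2 cells carrying transfected multi-reporter constructs. Reporter transcripts are quantified by RT-PCR, HpaI digestion and capillary electrophoresis 24 h after dosing. DMSO baseline, bidirectional fit.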
# [9] = ATG_RORE_CIS: Attagene CIS-FACTORIAL HepG2 Assay for human RAR-related Orphan Receptor Element (RORE) (AID 2282959); settings: HepG2 Attagene cis-factorial RORE reporter, mRNA; actives raise or lower the signal
# Method in brief: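 RORE reporter transcripts reflecting endogenous factor activity were read after 24 h compound exposure of transfected HepG2 cells, using reverse transcription, PCR, fluorescent labelling and capillary electrophoresis sizing. Gain or loss fitted against DMSO.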
# [10] = ATG_TA_CIS: Attagene CIS-FACTORIAL HepG2 Assay for human TA Basal Promoter (AID 2282964); settings: HepG2 Attagene CIS-factorial TA basal promoter reporter; actives raise or lower the signal
# Method in brief: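 Background-control readout: TA basal promoter reporter mRNA, fitted in both directions relative to DMSO. Measured by RT-PCR and capillary electrophoresis 24 hours after treating HepG2 human liver cells transiently carrying multiplexed cis-regulated reporter constructs.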
# Transcription factor Sp1 (Homo sapiens), sequence (P08047 whole entry, looked up): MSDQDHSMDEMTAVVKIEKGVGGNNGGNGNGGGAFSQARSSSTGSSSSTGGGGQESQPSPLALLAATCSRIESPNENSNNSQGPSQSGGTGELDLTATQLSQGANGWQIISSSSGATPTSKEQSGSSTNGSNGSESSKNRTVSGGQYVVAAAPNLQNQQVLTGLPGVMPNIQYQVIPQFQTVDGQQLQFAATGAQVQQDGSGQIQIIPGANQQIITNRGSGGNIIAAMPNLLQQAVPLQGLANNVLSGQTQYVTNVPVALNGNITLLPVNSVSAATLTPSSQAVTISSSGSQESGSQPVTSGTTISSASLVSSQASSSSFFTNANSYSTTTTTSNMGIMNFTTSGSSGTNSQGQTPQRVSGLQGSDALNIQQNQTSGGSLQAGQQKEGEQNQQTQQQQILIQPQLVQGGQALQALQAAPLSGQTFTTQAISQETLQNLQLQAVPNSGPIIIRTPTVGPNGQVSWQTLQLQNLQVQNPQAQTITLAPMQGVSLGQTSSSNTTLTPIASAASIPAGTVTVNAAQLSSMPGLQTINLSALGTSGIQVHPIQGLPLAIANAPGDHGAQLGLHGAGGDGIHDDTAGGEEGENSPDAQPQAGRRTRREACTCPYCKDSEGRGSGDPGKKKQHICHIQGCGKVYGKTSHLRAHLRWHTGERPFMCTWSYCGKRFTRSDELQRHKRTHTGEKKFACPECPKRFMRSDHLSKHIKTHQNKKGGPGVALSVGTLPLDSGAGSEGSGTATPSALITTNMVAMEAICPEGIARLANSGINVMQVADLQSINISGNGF
# Signal transducer and activator of transcription 3 (Homo sapiens), sequence (P40763 whole entry, looked up): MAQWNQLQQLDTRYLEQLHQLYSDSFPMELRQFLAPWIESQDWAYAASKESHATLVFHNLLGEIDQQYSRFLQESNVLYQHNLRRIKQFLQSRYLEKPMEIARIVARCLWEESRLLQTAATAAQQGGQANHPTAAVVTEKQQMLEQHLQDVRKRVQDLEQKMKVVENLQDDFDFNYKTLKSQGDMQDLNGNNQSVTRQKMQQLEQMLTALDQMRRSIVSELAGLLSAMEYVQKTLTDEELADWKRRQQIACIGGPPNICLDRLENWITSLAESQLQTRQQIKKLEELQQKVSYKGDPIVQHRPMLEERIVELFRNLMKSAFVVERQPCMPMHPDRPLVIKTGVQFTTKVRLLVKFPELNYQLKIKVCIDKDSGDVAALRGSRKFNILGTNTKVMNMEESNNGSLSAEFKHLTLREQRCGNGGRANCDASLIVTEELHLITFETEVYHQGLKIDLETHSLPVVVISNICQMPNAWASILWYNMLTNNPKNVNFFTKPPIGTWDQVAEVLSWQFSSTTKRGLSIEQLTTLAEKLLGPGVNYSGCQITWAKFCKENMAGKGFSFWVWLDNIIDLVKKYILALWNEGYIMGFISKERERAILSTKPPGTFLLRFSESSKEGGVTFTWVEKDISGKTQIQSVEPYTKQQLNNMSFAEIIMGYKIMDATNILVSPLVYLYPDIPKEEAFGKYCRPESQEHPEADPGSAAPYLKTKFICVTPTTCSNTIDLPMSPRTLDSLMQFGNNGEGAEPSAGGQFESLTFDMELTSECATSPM
SMILES,AC50 [1],outcome [1],outcome [2],outcome [3],outcome [4],outcome [5],outcome [6],outcome [7],outcome [8],outcome [9],AC50 [3],AC50 [10],outcome [10],AC50 [4],AC50 [8],AC50 [2],AC50 [5],AC50 [6],AC50 [9],AC50 [7]
Cc1ccc(S(=O)(=O)O)cc1,26.3 µM (active),inactive,inactive,inactive,inactive,inactive,inactive,inactive,,,,,,,,,,,,
CCCCCCCCCCCC[N+](C)(C)Cc1ccccc1,,inactive,inactive,inactive,,,inactive,inactive,inactive,inactive,6.43 µM (active),17.7 µM (active),inactive,,,,,,,
NC(C(F)(F)F)C(F)(F)F,,inactive,inactive,inactive,inactive,inactive,inactive,inactive,inactive,inactive,,,inactive,,,,,,,
NNC(=O)CCCCC(=O)NN,,inactive,inactive,inactive,inactive,inactive,inactive,inactive,inactive,inactive,,,inactive,,,,,,,
Cc1ccccc1C(OCCN(C)C)c1ccccc1 (stereo unspecified),27 µM (active),inactive,inactive,inactive,inactive,inactive,inactive,inactive,inactive,inactive,,,inactive,48.6 µM (active),,,,,,
Cc1ccc(C)c(S(=O)(=O)O)c1,,inactive,inactive,inactive,inactive,inactive,inactive,inactive,inactive,inactive,,,inactive,,,,,,,
CCCCCCCCCCCC(=O)O,,inactive,inactive,inactive,,inactive,inactive,inactive,inactive,inactive,36.7 µM (active),,inactive,,,,,,,
CCCCCCCCCCCCCCCCCC[N+](C)(C)Cc1ccccc1,,inactive,,inactive,,,inactive,inactive,,inactive,,,inactive,13.2 µM (active),79.8 µM (active),12.4 µM (active),88.9 µM (active),,,
COC1=CC(=O)C[C@@H](C)[C@]12Oc1c(Cl)c(OC)cc(OC)c1C2=O,,inactive,inactive,inactive,inactive,inactive,,inactive,inactive,inactive,,,inactive,,,,,20.4 µM (active),,
CNNCc1ccc(C(=O)NC(C)C)cc1,25.7 µM (active),inactive,inactive,inactive,inactive,,inactive,inactive,inactive,,,,inactive,,,,,,,
C=C(c1ccc(C(=O)O)cc1)c1cc2c(cc1C)C(C)(C)CCC2(C)C,0.154 µM (active),inactive,inactive,inactive,inactive,inactive,inactive,inactive,,inactive,32.9 µM (active),11.1 µM (active) and 29.8 µM (active),,,9.14 nM (active) and 19.3 nM (active),,,13.7 µM (active),2.2 µM (active),30.4 µM (active)
O=C(c1ccccc1)c1ccccc1,51.4 µM (active),inactive,inactive,inactive,inactive,inactive,inactive,inactive,,inactive,,,,,,,,,,
NCCN,164 µM (active),inactive,inactive,inactive,inactive,,inactive,inactive,inactive,inactive,,,inactive,,,,,,,
CCN(CC)CC,,inactive,inactive,inactive,inactive,inactive,inactive,inactive,inactive,inactive,,,inactive,,,18.3 µM (active),,,,
O=S(=O)(O)c1ccccc1,55.5 µM (active),inactive,inactive,inactive,,inactive,inactive,inactive,inactive,inactive,,,inactive,,57.9 µM (active),,,,,
CCCCC(CC)C(=O)O (stereo unspecified),,inactive,inactive,inactive,inactive,inactive,inactive,inactive,inactive,inactive,,,inactive,,,,,,,
CCC(C)c1ccccc1O (stereo unspecified),27.4 µM (active) and 30.9 µM (active),,inactive,inactive,inactive,inactive,inactive,inactive,inactive,inactive,,,inactive,,,,,164 µM (active),,
CCO[Si](CCC1CCC2OC2C1)(OCC)OCC (stereo unspecified),,inactive,inactive,inactive,inactive,inactive,inactive,inactive,inactive,inactive,,,inactive,,,,,,,
Cn1sccc1=O,142 µM (active),,,,,inactive,,inactive,inactive,inactive,153 µM (active),,inactive,161 µM (active),,154 µM (active),,92.9 µM (active),,
